# Only some compounds are listed: those with a hit (about 4.3% of all), similar ones and a draw of the others.
# Giardia kill: Giardia lamblia killing; Giardia lamblia trophozoite viability; activity change, % at 7.66 µM, hits read low; 340,000 compounds, 0.15% hits; AID 540267; in the data active = activity change below about -80%; inconclusive = between about -30% and that limit;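 also: parasites exposed to compound for two days anaerobically before the ATP read; % is scaled to controls: 0 for no effect and ±100 for the full control effect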
#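 ATP-content bioluminescence gauges trophozoite survival. Cells (100/well) receive compound and incubate anaerobically for 48 hrs at 37 deg C; detection reagent follows for 15-30 min at room temperature.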
# uPA surface inh: inhibitors of cell surface uPA generation; cell surface uPA generation assay, qHTS; Potency, µM (series often up to 38.3 µM), for the others: at the highest dose activity change, negative = inhibition, usual class: inhibitors; 330,000 compounds, 0.31% hits; active = well fitted inhibition curve with a large enough effect; inconclusive = small, poorly fitted or top-dose-only effect; inactive = no such curve, though single readings can be large or run the other way; tested in mouse RAW 264.7 cells; also: potency is read from the fitted curve at half-maximal effect; % is scaled to controls: 0 for no effect and ±100 for the full control effect; nearly all actives have a fitted effect of over 55% in size
# SW480 rerep: induces DNA re-replication in SW480 colon adenocarcinoma cells. 340,000 compounds, 1.8% hits. SW480 DNA re-replication, Hoechst DNA content imaging, 48 h. Potency, µM (top dose mostly 46.1 µM), for the others: at the top dose re-replication activation, hits mostly activators; also: potency is read from the fitted curve at half-maximal effect; % of control where 0% means no effect; nearly all actives have a fitted effect of over 55% in size
#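 Quantitative HTS format with DMSO vehicle controls; 48 hr drug incubation at 37 C, then 40 min Hoechst staining and scanning imager measurement at 405 nm excitation.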
# MCF10A rereplic: DNA re-replication induction in MCF 10a cells. MCF 10A DNA re-replication, Hoechst nuclear intensity, 48 h. 350,000 compounds, 2.9% hits. Potency, µM (titrated, usually from 46.1 µM), for inactives: top-dose activity, positive = re-replication, usual class: activators. AID 624296; also: potency is read from the fitted curve at half-maximal effect; % of control where 0% means no effect; nearly all actives have a fitted effect of over 50% in size
# An asterisk follows results filed as active; u = inconclusive; x = no result given; ! = not confirmed by another sample; [ ] = remark or other dose. Unless noted, calls follow the shape of the dose curve; as a rule, active = well fitted activation curve with a large enough effect; inconclusive = small, poorly fitted or top-dose-only effect; inactive = no such curve, though single readings can be large or run the other way.
SMILES,Giardia kill,uPA surface inh,SW480 rerep,MCF10A rereplic
COc1cc2c(cc1OC)-c1c(OC)c(OC)cc3ccnc(c13)C2=O,-84*,u,u,u
S=C=S,x,x,-4%,-2%
Cc1ccc2c(c1)C1CN(C)CCC1N2C(=O)c1ccccc1NS(=O)(=O)c1cccc(C(F)(F)F)c1 (configuration not stated),-14,5%,9%,u
O=P1(Oc2ccccc2)CC=CC(COCc2ccccc2)O1 (configuration not stated),9,x,x,x
C[C@]12CCC3C(CCC4=C(Cl)C(=O)CC[C@@]43C)C1CCC2O (some centres not stated),x,x,-10%,19%
CC[C@H]1CC2CN3CCc4c([nH]c5cc(OC)ccc45)[C@](C(=O)OC)(C2)[C@H]13,-10,-15%,0.73µM*,u
C=C1C(O)(c2ccccc2)C2CC[N+]1(C)CC2 (configuration not stated),41,5%,1.2µM*,u
COc1cccc(-c2sc3ccccc3c2-c2ccc(OCCN(C)C)cc2)c1,12,u,-12%,28%
CC(C)Oc1ccc(CNC(=O)Oc2ccccc2)cc1,22,u,u,12µM*
CCC1C/C(=C\c2cc(OC)c(OC)cc2OC)C(=O)/C(=C/c2cc(OC)c(OC)cc2OC)C1 (configuration not stated),11,u,18µM*,4.6µM*
C[C@@H](NC(=O)c1nc[nH]c1C(=O)NCc1ccc(CNC(=O)OC(C)(C)C)cc1)c1ccccc1,-20,-10%,-3%,u
CCC1(Oc2ccccc2)C(=O)NC(=O)NC1=O,9,3%,0%,-18%
C[C@@H]1O[C@@H](O[C@H]2C[C@@H](O)[C@]3(CO)[C@H]4[C@H](O)C[C@]5(C)[C@@H](C6COC(=O)C6)CC[C@]5(O)[C@@H]4CC[C@]3(O)C2)[C@H](O)[C@H](O)[C@H]1O (some centres not stated),3,3%,5.2µM*,u
Clc1ccc(COC(Cn2ccnc2)c2ccc(Cl)cc2Cl)c(Cl)c1 (configuration not stated),-14,u,u,12µM*
CCCCCCC(=O)CCCCCC/C=C/C[C@@H](O)[C@H](O)[C@@](N)(CO)C(=O)O,x,x,2%,11%
CC(=O)c1c(O)n(-c2cccc(Cl)c2)c(=O)[nH]c1=O (tested in a mixture with another compound),36,-1%,-2%[9.22 µM],1%
COc1cccc(CN2C(=O)[C@@H]3Cc4c([nH]c5ccccc45)C(C)(C)N3C2=O)c1,-11,-7%,2%,-4%
C[C@@H]1C[C@@H]([C@H](O)CC2CC(=O)NC(=O)C2)C(=O)[C@@H](C)C1,-82*,0.5µM*,-9%,u
CC(=O)OC1CC(OC2C(O)CC(OC3C(O)CC(OC4CCC5(C)C(CCC6C5CCC5(C)C(C7=CC(=O)OC7)CCC65O)C4)OC3C)OC2C)OC(C)C1OC1OC(CO)C(O)C(O)C1O (configuration not stated),-6,4%,0.92µM*,15%
CCOP(=O)(OCC)O/C(=C/Cl)c1ccc(Cl)cc1Cl,x,x,3%,12%
O=C(Nc1ccccc1)Oc1ccccc1,14,-10%,-5%,-6%
Nc1c(C(=O)NCc2ccco2)c2nc3ccccc3nc2n1Cc1ccc(F)cc1,-7,-10%,u,3.7µM*
COc1cc(OC)c2c(-c3cccc(-c4ccc(N(C)C)cc4)c3)cc(=O)oc2c1,-7,1µM*,4.1µM*,u
CC(C)(C)OC(=O)N1CC(O)CC1C(=O)OCC(=O)c1ccc(-c2ccccc2)cc1 (configuration not stated),12,9%,3%,u
N#CC1=C(N)Oc2c(c(=O)sc3ccccc23)C1c1cccnc1 (configuration not stated),-23,-12%,15µM*,8.2µM*
SMILES,Giardia kill,uPA surface inh,SW480 rerep,MCF10A rereplic
Cc1ccc(-n2c(/C=C/c3ccc4c(c3)OCO4)nc3ccccc3c2=O)cc1,x,x,7%,16%
C[C@H]1CN([C@@H](C)CO)C(=O)c2cccc(NC(=O)c3ccc(-c4nccs4)cc3)c2O[C@@H]1CN(C)C(=O)Nc1cccc2ccccc12,24,-15%,-2%,-1%
O=C(O)C1C2c3ccccc3C(c3ccccc32)C1C(=O)Nc1ccccc1 (configuration not stated),-10,5%,-2%,11%
CCn1c(O)c(C=NCc2cccs2)c(=O)n(CC)c1=S,9,6%,-1%,u
COc1ccc2c(c1OC)C(=O)O[C@H]2[C@@H]1c2cc3c(cc2CCN1C)OCO3,36,14%,-12%,-11%
COc1ccc2nc(NC(=O)c3ccc4ncsc4c3)sc2c1,16,u,u,15µM*
CCCOP(=O)(OCCC)c1nc(-c2ccccc2)oc1NCc1ccccc1,-30,2%,15µM*,u
O=[N+]([O-])c1ccc(-c2ccc(C=Nc3cccc4ccccc34)o2)cc1,12,-20%,12µM*,8.2µM*
COP(=O)(OC)c1nc(-c2cccc3ccccc23)oc1N1CCCCC1,2,1%,u,21µM*
Cc1cc(C)c(CN2CCN(C(=O)Cn3cnc4c(NCc5ccccc5)ncnc43)CC2)c(C)c1,-28,u,5%,35%
Cc1ccc(C)c(NP(=O)(Oc2ccccc2)Oc2ccccc2)c1,u,5%,-1%,21µM*
CC(C)C[C@H]1C(=O)N2CCC[C@H]2[C@]2(O)O[C@](NC(=O)[C@@H]3C=C4c5cccc6[nH]c(Br)c(c56)CC4N(C)C3)(C(C)C)C(=O)N12 (some centres not stated),-10,16%,u,u
Nc1cc(Cl)c2nonc2c1[N+](=O)[O-],-23,0%,u,3.3µM*
CC1OC(OC2CC(O)C3(CO)C4C(O)CC5(C)C(C6=CC(=O)OC6)CCC5(O)C4CCC3(O)C2)C(O)C(O)C1O (configuration not stated),15,0%,6.5µM*,u
Cc1ccc(N/N=C/C=C/c2ccco2)cc1,-12,-2%,21µM*,12µM*
CCOC(=O)C1CCN(/C=C2/C(=O)NC(=O)N(c3ccc(OCC)cc3)C2=O)CC1,8,-4%,1%,5.8µM*
